Laboratory results published in the supplement of paper PMC11383364.
Several values for one entry are separate records, joined by “and”; a condition that tells them apart may be missing. Equal entries are not always repeated.

These compounds were tested on SUM149 (assay: percent difference in area under dose-response curve of relative cell number, RPMI vs HPLM; higher = drug relatively more effective in HPLM than RPMI (negative = less effective in HPLM)). Details: treatment time: 72 h; dose range: 10-point, 1 nM to 20 µM; media compared: RPMI vs HPLM.

SMILES | percent difference in area under dose-response curve
CN(C)Cc1ccc(-c2nc3cccc4c3n2CCNC4=O)cc1 | -5.91%
CNCCC(Oc1ccc(C(F)(F)F)cc1)c1ccccc1 (centres undefined) [Fluoxetine] | 0.518%
CN(C)CCCn1cc(C2=C(c3c[nH]c4ccccc34)C(=O)NC2=O)c2ccccc21 | 0.14%
CN(C)C/C=C/C(=O)Nc1cc2c(Nc3ccc(F)c(Cl)c3)ncnc2cc1O[C@H]1CCOC1 [Afatinib] | 2.93%
C[C@]1(O)C[C@@H](c2nc(-c3ccc4ccc(-c5ccccc5)nc4c3)c3c(N)nccn32)C1 [Linsitinib] | 1.93%
Cn1cnc([N+](=O)[O-])c1Sc1ncnc2[nH]cnc12 [Azathioprine] | -50.6%
O=c1[nH]c(=O)n(C2CCCO2)cc1F (centres undefined) [Ftorafur] | -2.37%
CN(C)Cc1c(C(=O)NCCOc2ccc(C(=O)NO)cc2)oc2ccccc12 | 0.731%
Clc1ccc(C(c2ccccc2Cl)C(Cl)Cl)cc1 (centres undefined) [Mitotane] | -3.24%
CO[C@H]1/C=C\C=C(/C)C(=O)NC2=CC(=O)C(NCCN(C)C)=C(C[C@@H](C)C[C@H](OC)[C@H](O)[C@@H](C)/C=C(\C)[C@@H]1OC(N)=O)C2=O | -30.8%
O=c1[nH]c(=O)n([C@H]2C[C@H](O)[C@@H](CO)O2)cc1F [Floxuridine] | 14.1%
CC[n+]1c(-c2ccccc2)c2cc(N)ccc2c2ccc(N)cc21 [Ethidium_Bromide] | -18.5%
O=C(O)Cc1cccc(OCCCN(Cc2cccc(C(F)(F)F)c2Cl)CC(c2ccccc2)c2ccccc2)c1 | 1.28%
COc1ccccc1-c1cc(Nc2cccc(CS(N)(=O)=O)c2)ncn1 | -3.21%
Oc1cccc(-c2nc(N3CCOCC3)c3oc4ncccc4c3n2)c1 | 3.18%
CC(C)n1c(/C=C/C(O)CC(O)CC(=O)O)c(-c2ccc(F)cc2)c2ccccc21 (centres undefined) [Fluvastatin_sodium] | -8.4%
CC1(C)C(N(O)C(=O)Nc2ccc(Cl)cc2)N(c2ccc(Cl)cc2)C(=O)N1CC(=O)NN=CC=Cc1ccc([N+](=O)[O-])o1 (centres undefined) [Eeyarestatin_I] | -5.38%

SMILES | percent difference in area under dose-response curve
COC1=C2C[C@@H](C)C[C@H](OC)[C@H](O)[C@@H](C)/C=C(\C)[C@H](OC(N)=O)[C@@H](OC)/C=C\C=C(/C)C(=O)NC(=CC1=O)C2=O [Geldanamycin] | -5.2%
CCCCc1nc2cc(/C=C/C(=O)NO)ccc2n1CCN(CC)CC | 0.47%
CN1CCCN(C(=O)c2cccc(-c3ccc(/C=C4/C(=O)Nc5ccc(Cl)cc54)o3)c2)CC1 | -26.8%
C=CCNC1=C2C[C@@H](C)C[C@H](OC)[C@H](O)[C@@H](C)/C=C(\C)[C@H](OC(N)=O)[C@@H](OC)/C=C\C=C(/C)C(=O)NC(=CC1=O)C2=O | -27.6% and -16.3%
CC(C)[C@H](C(=O)Nc1ccc(C(=O)NO)cc1)c1ccccc1 | -15.2%
COc1cc(O)c(CC=C(C)C)c(O)c1C(=O)/C=C/c1ccc(O)cc1 [Xanthohumol] | -9.86%
Cc1ccc(Nc2nccc(N(C)c3ccc4c(C)n(C)nc4c3)n2)cc1S(N)(=O)=O [Pazopanib] | 5.29%
CC(C)(C)c1cc(C(=O)C(C#N)=NNc2cccc(Cl)c2)no1 | -6.64%
CC[C@@H]1C(=O)N(C)c2cnc(Nc3ccc(C(=O)NC4CCN(C)CC4)cc3OC)nc2N1C1CCCC1 | -23%
NC(=O)Nc1sc(-c2ccc(F)cc2)cc1C(N)=O | 6.37%
Cc1ccc(S(=O)(=O)/C=C/C#N)cc1 | 0.814%
COc1cc(/C=C/C(=O)N2CCC=CC2=O)cc(OC)c1OC [Piperlongumine] | -18.1%
O=C(NCC1(c2nc(-c3ccccc3)cs2)CCOCC1)c1cccc(-c2noc(C(F)(F)F)n2)c1 | 0.481%
O=C(O)C(=O)O.[NH-][C@@H]1CCCC[C@H]1[NH-].[Pt+2] [Oxaliplatin] | -2.44%
Nc1nc(Cl)nc2c1ncn2[C@@H]1O[C@H](CO)[C@@H](O)[C@@H]1F [Clofarabine] | -18.6%
CN(N=O)C(=O)N[C@@H](C=O)[C@@H](O)[C@H](O)[C@H](O)CO [Streptozotocin] | -5.59%
O=C(Nc1ccccc1-c1cn2c(CN3CCNCC3)csc2n1)c1cnc2ccccc2n1 | -8.03%
